# Measured values: PubChem BioAssay
# Unmarked numbers belong to inactive results. Active and inactive are the calls of the source. Cut-off read from the data, not from the text of the source, unless noted: active = inhibition above about 36%; inactive = the rest.
# What was measured:
# [1] = test system: transactivating tegument protein VP16 (Human herpesvirus 1); assay: VP16 transactivation reporter inhibitors, counter-screen for SRC2 inhibitor project, cell-based, luminescence, single concentration (AID 652007); conditions: cell-based VP16 transactivation luciferase reporter, at 8.9 µM, hits give high values
# [2] = biological target: Nuclear receptor coactivator 2 (Homo sapiens) (UniProt Q15596); assay: SRC2 coactivator transcriptional activity inhibitors, confirmation, cell-based, luminescence, HEK293, triplicate (AID 652008;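 active = mean inhibition above 46.5%, the solvent-only control mean plus 3 SD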;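 note: 0% = DMSO-treated cells and 100% = Gossypol at 36 µM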); conditions: HEK293 GAL4-SRC2 luciferase reporter, at 8.9 µM, hits give high values
# Chain of Nuclear receptor coactivator 2 (Homo sapiens) (Q15596 whole entry, looked up, the tested form may be a part): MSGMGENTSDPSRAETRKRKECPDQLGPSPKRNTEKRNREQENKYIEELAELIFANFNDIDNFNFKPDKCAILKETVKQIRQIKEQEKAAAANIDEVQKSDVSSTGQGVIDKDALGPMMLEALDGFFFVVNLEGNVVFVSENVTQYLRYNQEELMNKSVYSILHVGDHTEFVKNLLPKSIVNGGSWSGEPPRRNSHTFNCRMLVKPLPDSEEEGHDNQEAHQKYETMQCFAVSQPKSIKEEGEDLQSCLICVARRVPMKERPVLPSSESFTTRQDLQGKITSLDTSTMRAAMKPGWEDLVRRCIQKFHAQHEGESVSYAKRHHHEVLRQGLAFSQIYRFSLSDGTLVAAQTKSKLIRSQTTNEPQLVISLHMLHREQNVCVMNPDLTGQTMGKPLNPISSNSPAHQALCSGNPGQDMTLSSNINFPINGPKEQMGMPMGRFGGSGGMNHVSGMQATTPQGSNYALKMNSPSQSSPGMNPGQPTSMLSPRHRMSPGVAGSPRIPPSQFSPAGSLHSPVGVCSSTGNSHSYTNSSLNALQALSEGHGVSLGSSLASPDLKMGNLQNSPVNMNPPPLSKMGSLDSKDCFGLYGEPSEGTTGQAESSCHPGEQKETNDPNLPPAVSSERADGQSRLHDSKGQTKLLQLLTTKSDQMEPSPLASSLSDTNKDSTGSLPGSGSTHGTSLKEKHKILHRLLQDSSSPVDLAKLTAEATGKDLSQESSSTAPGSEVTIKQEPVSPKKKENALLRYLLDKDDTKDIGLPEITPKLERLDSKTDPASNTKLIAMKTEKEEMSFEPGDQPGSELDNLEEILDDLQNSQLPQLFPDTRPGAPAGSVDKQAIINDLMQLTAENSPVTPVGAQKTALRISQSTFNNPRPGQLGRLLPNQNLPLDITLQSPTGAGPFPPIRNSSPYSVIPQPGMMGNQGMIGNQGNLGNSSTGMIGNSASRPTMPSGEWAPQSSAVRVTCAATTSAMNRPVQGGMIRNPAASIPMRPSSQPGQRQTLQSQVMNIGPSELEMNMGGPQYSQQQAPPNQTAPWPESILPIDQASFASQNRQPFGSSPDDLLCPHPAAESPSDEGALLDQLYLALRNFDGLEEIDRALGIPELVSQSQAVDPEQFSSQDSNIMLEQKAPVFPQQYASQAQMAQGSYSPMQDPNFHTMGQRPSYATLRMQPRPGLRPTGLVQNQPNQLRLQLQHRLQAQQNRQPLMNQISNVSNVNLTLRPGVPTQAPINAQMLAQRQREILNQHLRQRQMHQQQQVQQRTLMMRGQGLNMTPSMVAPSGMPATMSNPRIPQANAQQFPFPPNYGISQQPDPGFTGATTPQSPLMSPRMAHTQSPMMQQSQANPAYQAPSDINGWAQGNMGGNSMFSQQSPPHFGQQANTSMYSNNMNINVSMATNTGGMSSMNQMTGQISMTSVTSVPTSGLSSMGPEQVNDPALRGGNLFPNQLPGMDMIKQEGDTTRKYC
Structure (SMILES),inhibition [1],inhibition [2]
N=c1c2c3c(sc2ncn1N)CCCCC3,2.99%,-23.5%
Nc1ncc([N+](=O)[O-])c(Oc2ccccc2F)n1,-7%,-16.8%
CCCCCc1ccc(-c2ccc(/C=C/C(=O)O)cc2)nc1,-23.1%,60.2% (active)
Cn1nnnc1Sc1ncnc2scc(-c3cccc(S(C)(=O)=O)c3)c12,21.7%,2.26%
Cc1c(CCC(=O)N2CCC[C@H]2C(=O)O)c(=O)oc2c(C)c3oc4c(c3cc12)CCCC4,39% (active),37.5%
Nc1ccc2oc(-c3cccc4ccccc34)nc2c1,38.3% (active),48.8% (active)
COc1cc(C)c(Br)cc1S(=O)(=O)NCc1cccs1,-10.6%,-12.6%
Cc1nn(-c2ccccc2)c(N2CCCC2)c1/C=N/NC(=O)c1cccc(S(=O)(=O)Nc2ccc(Cl)cc2)c1,-8.85%,-16.7%
COc1ccc(NC(=O)C2(C)Cc3c(-c4cccc(C(F)(F)F)c4)ccnc3O2)cn1 (stereo unspecified),-0.87%,-0.12%
Nc1ccc(-c2cc3ccccc3c(=O)o2)cc1,-7.3%,79.1% (active)
CCc1cccc(C)c1NC(=O)CSc1nnc(CCCOc2ccc(Cl)cc2Cl)n1C,-13.2%,-8.02%
c1cc(-c2nnc3n2N=C(c2ccc4c(c2)OCO4)CS3)ccn1,-3.48%,42.4%
CCOc1cc(/C=C/C(=O)c2ccc3c(c2)OCCO3)ccc1OCC(=O)N(C)C,2.55%,16.2%
O=C(COc1ccc([N+](=O)[O-])cc1)Nc1ccc(C(=O)NCc2cccnc2)cc1,-13.3%,27.8%
CCOC(=O)c1[nH]c(=S)n(-c2ccccc2)c1C(=O)OCC,-1.17%,-17.4%
Cc1ccc(N(C)C(=O)c2cc(S(=O)(=O)N3CCCCC3)c[nH]2)cc1,1.11%,15.4%
CSCC[C@H](NC(=O)c1cc([N+](=O)[O-])ccc1Cl)c1nc2ccccc2[nH]1,-0.37%,19%
Cc1ccc(C2(CCNCc3ccco3)CCOC(C(C)C)C2)cc1 (stereo unspecified),-11.6%,-20.8%
CCOC(=O)c1ccc(-c2ccc(N3C(c4cccc(OC)c4)=Cc4ccc(F)cc4C3CC(C)=O)cc2)cc1F (stereo unspecified),-0.77%,21.3%
CCCCCCCCN1C(=O)[C@H](CC(=O)NCCCC)C[C@@]2(C(=O)OCC)CCCC=C12,-14%,-0.38%
O=C(O)CCSc1nnc(-c2ccc3c(c2)OCO3)o1,45.9% (active),60.7% (active)
CC[n+]1cccc(-c2nc3ccccc3s2)c1,9.34%,13%
CCOn1c(=O)c[n+]([O-])c2ccccc21,9.21%,-6.65%
COc1ccc(/C=C2\SC(=S)N(CCC(=O)NC3C=CS(=O)(=O)C3)C2=O)cc1 (stereo unspecified),3.55%,62.1% (active)
COc1ccc(/C=C2\SC(=S)N(CCCC(=O)N3CCOCC3)C2=O)cc1,45.9% (active),35.5%

Structure (SMILES),inhibition [1],inhibition [2]
CCCCCCC(=O)N(O)C1CC(=O)N(c2ccc(C)cc2)C1=O (stereo unspecified),9.6%,39.9%
O=C(/C=C/c1cccnc1)/C=C/c1cccnc1,77.1% (active),5.81%
CC(C)=C1C2CCC1C1C(=O)N(c3nccs3)C(=O)C21 (stereo unspecified),12.1%,6.16%
O=C(NC12CC3CC(CC(C3)C1)C2)C1CC(=O)N(c2ccccc2)C1 (stereo unspecified),9.52%,-0.38%
N#Cc1c([N+](=O)[O-])cc([N+](=O)[O-])cc1S(=O)(=O)Cc1ccccc1,96.4% (active),98.5% (active)
O=C1C2CCCN2C(=S)N1C1CCCCC1 (stereo unspecified),1.86%,3.89%
Cn1cnnc1SCC(=O)NC1CCCC1,-4.24%,-19.9%
CC(=O)N(Cc1ccc(F)cc1)C1=C(NCCc2ccccc2)C(=O)c2ccccc2C1=O,14.1%,20%
CCOc1ccc(-n2nc3ccc(N)cc3n2)cc1,-14.3%,66% (active)
CC(C)(C)C(=O)Nc1nnc(CSCc2ccccc2F)s1,-20.9%,9.89%
COc1ccc(-n2c(SCC(=O)NN=Cc3c(O)ccc4ccccc34)nnc2-c2ccc(C(C)(C)C)cc2)cc1,-13%,30.7%
Cc1cccnc1CN1CCN(C(=O)c2cc(COc3ccc4ncccc4c3)on2)CC1,8.23%,15.3%
CCS(=O)(=O)c1ncc(Cl)c(C(=O)Nc2ccc(S(=O)(=O)N3CCC(C)CC3)cc2)n1,89.9% (active),86.7% (active)
Cc1ccc(-c2c(C(=O)N/N=C/C3CCCCC3)nnn2-c2nonc2N)cc1,-21.5%,-23%
O=C(c1c[nH]c2ccccc12)C(Cl)c1ccccc1 (stereo unspecified),27.7%,33.8%
Cc1sc(NC(=O)CSc2nnnn2C(C)C)c(C#N)c1C,2.68%,-4.47%
C=CCOc1ccccc1CN1CCC(Cc2ccccc2)CC1,8.57%,-13.5%
CC(=NCc1ccco1)c1c(C)[nH]n(-c2nc3ccccc3s2)c1=O,-24%,14.3%
CCNC(=O)C1(C)CCCN(Cc2csc(-c3ccccc3)n2)C1 (stereo unspecified),-30.6%,-4.83%
O=C(Nc1ncn[nH]1)c1ccc(Cl)c(S(=O)(=O)Nc2ccc(Cl)cc2)c1,-5.84%,5.69%
Cc1ccoc1C(=O)Nc1ccc(CC(=O)O)cc1,41.7% (active),83.4% (active)
O=C1c2ccccc2S(=O)(=O)N1Cc1nc2ccccc2s1,6.44%,31.4%
COc1cc(N(C(C)=O)c2ccc(O)cc2)c2ncccc2c1,1.2%,2.41%
COc1ccc(CN=C(Nc2ccccc2)SC2CC(=O)NC2=O)cc1 (stereo unspecified),-5.45%,-13.2%
CCCN1C2CCCC1CC(NC(=O)c1cccc(Cl)c1)C2 (stereo unspecified),4.37%,40.8%

Structure (SMILES),inhibition [1],inhibition [2]
CN(Cc1ccccc1)C(=O)c1ccc(NC(=O)C2CCN(C(=O)OC(C)(C)C)CC2)cc1,15.8%,60.4% (active)
COc1ccc(CN2C(=O)C(CC(=O)NCCN3CCOCC3)CC(C(=O)N(C(C)C)C(C)C)=C2C)cc1 (stereo unspecified),0.37%,-36.3%
COc1cccc(/C=N/NC(=O)c2cc(-c3ccccn3)nc3ccccc23)c1O,9.38%,19.8%
COc1cccc(NC(=O)c2cc(Cl)nnc2Cl)c1,23.6%,44%
COCCn1c(-c2ccc(Br)cc2)csc1=Nc1cccnc1,10.4%,20.4%
O=c1[nH]nc(Sc2ncnc3sccc23)n1CCc1ccccc1,14.9%,47.5% (active)
CCOC(=O)C1(CC2CC2)CCN(Cc2cnc(-c3ccccc3C)nc2)CC1,3.57%,3.04%
CCn1nc(NS(=O)(=O)c2ccc([N+](=O)[O-])cc2)c2cc3ccc(C)cc3nc21,10.1%,-26.1%
CN1CCN(S(=O)(=O)c2cccc(C(=O)Nc3ccc(Br)cc3Br)c2)CC1,12.2%,12.1%
CCN(CC)S(=O)(=O)c1ccc(/C=C/C(=O)OCC(=O)NCc2ccc3c(c2)OCO3)cc1,-0.7%,-11.1%
COc1ccccc1C(=O)NCc1ccc(-c2nc3ccccc3s2)cc1,-14%,22.1%
Cc1onc(-c2ccccc2Cl)c1C(=O)N1CCC(Cc2ccccc2)CC1,9.05%,10.1%
O=C(NN1CCOCC1)c1ccco1,-7.57%,-31.5%
COc1cccc(/C=C2\SC(=S)N(CCCC(=O)N3CCCCC3CCO)C2=O)c1 (stereo unspecified),51.2% (active),52.2% (active)
COc1cc(NC(=O)c2cccs2)c(C(=O)OCC(=O)c2cc(C)n(-c3ccccc3)c2C)cc1OC,27.5%,67% (active)
COc1ccccc1C(C)NC(=O)C1CCN(S(=O)(=O)c2cccs2)CC1 (stereo unspecified),-3.74%,6.18%
CCOC(=O)CCSc1nc(C(C)(C)C)cc(C(F)(F)F)c1C#N,-14.2%,-27.6%
Cc1sc(NC(=O)CCCC(=O)O)c(C(N)=O)c1-c1ccccc1,37.1% (active),75.5% (active)
Cc1ccc(NC(=O)CSc2ncnc3ccccc23)cc1S(=O)(=O)N1CCCCC1,6.85%,30%
CCOC(=O)COc1ccc(S(=O)(=O)N2CCN(c3ccc(OC)cc3)CC2)cc1,3.67%,-1.53%
O=C(CSc1nc(N2CCOCC2)nc(N2CCOCC2)n1)Nc1ccccc1F,1.31%,14.8%
CC(C)c1ccc(/C=C2\CC/C(=C\C=N\N(C)C)C2=O)cc1,-56.7%,-2.89%
Cc1ccc(CC2C(=O)N(c3cc(C)ccc3C)C(=O)C2C)cc1 (stereo unspecified),0.03%,9.44%
